Data reported in PubChem BioAssay (NCATS).
Results filed as inconclusive are left out. The source made the active and inactive calls. Unless noted, calls come from the whole dose curve.

Test system: not listed separately
Experiment: Primary qHTS for Huh7 cytotoxicity: counterscreen for inhibitors of MERS-S pseudotyped particle cell entry (AID 1479147)
Conditions: cell viability read-out; series mostly up to 57.1 µM; activity change, negative = cytotoxicity: at the top concentration
% is set by controls: 0 for no effect and ±100 for the full control effect.

Row | SMILES | activity change, negative = cytotoxicity | outcome
1 | ClC1C(Cl)C(Cl)C(Cl)C(Cl)C1Cl (stereo not drawn) | -13.2% (inactive) | –
2 | CCNCC(O)c1cccc(O)c1 (stereo not drawn) | – | inactive
3 | CCCC(=O)OC(C(Cl)(Cl)Cl)P(=O)(OC)OC (stereo not drawn) | 2.6% [at 114 µM] (inactive) | –
4 | CCOc1ccc2c3c1O[C@H]1[C@@H](O)C=C[C@H]4[C@@H](C2)N(C)CC[C@@]341 | – | inactive
5 | CC[C@H]1CN2CC[C@H]1C[C@@H]2[C@@H](O)c1ccnc2ccc(OC)cc12 | -11% (inactive) | –
6 | FC(F)OC(F)(F)C(F)Cl (stereo not drawn) | – | inactive
7 | C[C@]12CC[C@H](OS(=O)(=O)O)CC1=CC[C@@H]1[C@@H]2CC[C@]2(C)C(=O)CC[C@@H]12 | – | inactive
8 | CCC(=O)O[C@@](Cc1ccccc1)(c1ccccc1)[C@@H](C)CN(C)C | – | inactive
9 | Cc1ccccc1-n1c(CF)nc2ccc(N)cc2c1=O | – | inactive
10 | C[C@]12CC[C@H]3[C@@H](CCC4=C(O)C(=O)CC[C@@H]43)[C@@H]1CC[C@@H]2OC(=O)CCC1CCCC1 | – | inactive
11 | CCC1(CC)C(=O)NC(=O)N(C)C1=O | – | inactive
12 | Oc1ccc2c3c1O[C@H]1[C@@H](O)CC[C@@]4(O)[C@@H](C2)N(CC2CCC2)CC[C@]314 | -17.8% (inactive) | –
13 | CCCCCCC(=O)O[C@H]1CC[C@H]2[C@@H]3CC[C@H]4CC(=O)C=C(C)[C@]4(C)[C@H]3CC[C@]12C | -2.38% (inactive) | –

Test system: not listed separately
Experiment: Primary qHTS for inhibitors of MERS-S pseudo-typed particle cell entry (AID 1479149); note: nearly all actives have a fitted effect of over 60% in size
Conditions: MERS-S pseudotyped particle entry, luciferase; series mostly up to 57.1 µM; activity change, negative = inhibition: at the top concentration

Row | SMILES | outcome | activity change, negative = inhibition
14 | ClC1C(Cl)C(Cl)C(Cl)C(Cl)C1Cl (stereo not drawn) | inactive | –
15 | CCNCC(O)c1cccc(O)c1 (stereo not drawn) | inactive | –
16 | CCCC(=O)OC(C(Cl)(Cl)Cl)P(=O)(OC)OC (stereo not drawn) | inactive [at 114 µM] | –
17 | CCOc1ccc2c3c1O[C@H]1[C@@H](O)C=C[C@H]4[C@@H](C2)N(C)CC[C@@]341 | inactive | –
18 | FC(F)OC(F)(F)C(F)Cl (stereo not drawn) | inactive | –
19 | C[C@]12CC[C@H](OS(=O)(=O)O)CC1=CC[C@@H]1[C@@H]2CC[C@]2(C)C(=O)CC[C@@H]12 | inactive | –
20 | CCC(=O)O[C@@](Cc1ccccc1)(c1ccccc1)[C@@H](C)CN(C)C | – | -13.2% (inactive)
21 | Cc1ccccc1-n1c(CF)nc2ccc(N)cc2c1=O | inactive | –
22 | C[C@]12CC[C@H]3[C@@H](CCC4=C(O)C(=O)CC[C@@H]43)[C@@H]1CC[C@@H]2OC(=O)CCC1CCCC1 | inactive | –
23 | CCC1(CC)C(=O)NC(=O)N(C)C1=O | inactive | –
24 | Oc1ccc2c3c1O[C@H]1[C@@H](O)CC[C@@]4(O)[C@@H](C2)N(CC2CCC2)CC[C@]314 | inactive | –
25 | O=C1OC2(c3cc(Br)c(O)cc3Oc3c2cc(Br)c(O)[c]3[Hg])c2ccccc21 (stereo not drawn) | inactive | –
26 | CCCCCCC(=O)O[C@H]1CC[C@H]2[C@@H]3CC[C@H]4CC(=O)C=C(C)[C@]4(C)[C@H]3CC[C@]12C | – | -26.9% (inactive)

Test system: not listed separately
Experiment: Primary qHTS for Vero E6 cytotoxicity: counterscreen for inhibitors of SARS-S pseudo-typed particle cell entry (AID 1479150); note: potency is the fitted concentration of half-maximal effect
Conditions: cell viability; series mostly up to 57.1 µM; activity change, negative = cytotoxicity: at the top concentration

Row | SMILES | activity change, negative = cytotoxicity | Potency | outcome
27 | ClC1C(Cl)C(Cl)C(Cl)C(Cl)C1Cl (stereo not drawn) | 0.622% (inactive) | – | –
28 | COC([CH2][Hg])CNC(=O)c1ccccc1OCC(=O)O (stereo not drawn) | – | 3.55 µM (active) | –
29 | CCNCC(O)c1cccc(O)c1 (stereo not drawn) | – | – | inactive
30 | CCCC(=O)OC(C(Cl)(Cl)Cl)P(=O)(OC)OC (stereo not drawn) | – | – | inactive [at 114 µM]
31 | CCOc1ccc2c3c1O[C@H]1[C@@H](O)C=C[C@H]4[C@@H](C2)N(C)CC[C@@]341 | – | – | inactive
32 | CC[C@H]1CN2CC[C@H]1C[C@@H]2[C@@H](O)c1ccnc2ccc(OC)cc12 | -1.86% (inactive) | – | –
33 | FC(F)OC(F)(F)C(F)Cl (stereo not drawn) | 4.23% (inactive) | – | –
34 | C[C@]12CC[C@H](OS(=O)(=O)O)CC1=CC[C@@H]1[C@@H]2CC[C@]2(C)C(=O)CC[C@@H]12 | -3.47% (inactive) | – | –
35 | CCC(=O)O[C@@](Cc1ccccc1)(c1ccccc1)[C@@H](C)CN(C)C | 0.333% (inactive) | – | –
36 | O=C1C2CC=CCC2C(=O)N1SC(Cl)(Cl)Cl (stereo not drawn) | – | 20 µM (active) | –
37 | Cc1ccccc1-n1c(CF)nc2ccc(N)cc2c1=O | 3.62% (inactive) | – | –
38 | C[C@]12CC[C@H]3[C@@H](CCC4=C(O)C(=O)CC[C@@H]43)[C@@H]1CC[C@@H]2OC(=O)CCC1CCCC1 | – | – | inactive
39 | CCC1(CC)C(=O)NC(=O)N(C)C1=O | -2.85% (inactive) | – | –
40 | Oc1ccc2c3c1O[C@H]1[C@@H](O)CC[C@@]4(O)[C@@H](C2)N(CC2CCC2)CC[C@]314 | -11.9% (inactive) | – | –
41 | CCCCCCC(=O)O[C@H]1CC[C@H]2[C@@H]3CC[C@H]4CC(=O)C=C(C)[C@]4(C)[C@H]3CC[C@]12C | -6.69% (inactive) | – | –

Target: Calcium and integrin-binding protein 1 (Homo sapiens) (UniProt Q99828)
Experiment: Primary qHTS for Identification of Calcium Integrin Binding Protein 1 (CIB1) Competitor (AID 1508620; active = well fitted inhibition curve with a large enough effect;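 note: GST tagged CIB1 binding a fluorescein labelled alphaIIb integrin peptide tracer; top concentration of the series differs between compounds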)
Conditions: CIB1-GST / FITC-alphaIIb peptide fluorescence polarization; series mostly up to 114 µM; activity change, negative = inhibition: at the top concentration
Outline: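 CIB1-GST (1 uM final) and compound incubated 15 min at room temperature before adding FITC-alphaIIb peptide tracer (100 nM final). Competition for binding read by fluorescence polarization (ex 480, em 540) after another 15 min at room temperature.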

Chain of Calcium and integrin-binding protein 1 (Homo sapiens) (Q99828 whole entry, looked up): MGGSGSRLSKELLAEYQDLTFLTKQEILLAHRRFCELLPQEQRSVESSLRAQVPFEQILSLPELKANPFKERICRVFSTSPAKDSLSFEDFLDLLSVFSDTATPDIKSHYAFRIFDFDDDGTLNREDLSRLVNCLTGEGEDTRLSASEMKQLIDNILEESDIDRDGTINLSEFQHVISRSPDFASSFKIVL

Row | SMILES | activity change, negative = inhibition
42 | COCC1OC(=O)c2coc3c2C1(C)C1=C(C3=O)C2CCC(=O)C2(C)CC1O (stereo not drawn) | 0.893% [at 57.7 µM] (inactive)
43 | COC1CC(O[C@H]2CC[C@@]3(C)C(=CCC4C3C(O)[C@@H](O)[C@]3(C)[C@@H](C(C)=O)CC[C@]43O)C2)OC(C)C1OC1CC(OC)C(OC2OC(C)C(O)C(O)C2O)C(C)O1 (stereo partly drawn) | -0.69% [at 30.2 µM] (inactive)
44 | N#C[C@@H](O[C@@H]1O[C@H](CO[C@@H]2O[C@H](CO)[C@@H](O)[C@H](O)[C@H]2O)[C@@H](O)[C@H](O)[C@H]1O)c1ccccc1 | 0.359% [at 57.7 µM] (inactive)
45 | CC[C@H]1CN2CC[C@H]1C[C@@H]2[C@@H](O)c1ccnc2ccc(OC)cc12 | 1.48% [at 57.7 µM] (inactive)
46 | C[C@H](NC(=O)Cc1cc(F)cc(F)c1)C(=O)N[C@@H]1N=C(c2ccccc2)c2ccccc2N(C)C1=O | -2.98% (inactive)
47 | CC(C)C1(OO)C=C2C(=O)CC3C(C)(C(=O)O)CCCC3(C)C2CC1 (stereo not drawn) | -1.69% [at 57.7 µM] (inactive)
48 | C=C[C@H]1[C@H](O[C@@H]2O[C@H](CO)[C@@H](O)[C@H](O)[C@H]2O)OC=C2C(=O)OCC[C@H]21 | 0.797% [at 57.7 µM] (inactive)
49 | C=C(CO)C(=O)O[C@H]1C/C(C)=C/CC/C(CO)=C/[C@H]2OC(=O)C(=C)[C@H]12 | -4.98% [at 57.7 µM] (inactive)
50 | CCN1CC2(COC)C3[C@@H](OC)C4C1C3(C1C[C@]3(O)[C@H](OC(=O)c5ccccc5)C1[C@]4(OC(C)=O)[C@@H](O)[C@@H]3OC)[C@H](OC)C[C@H]2O (stereo partly drawn) | -0.0778% (inactive)
51 | CO[C@@H]1[C@H](O)[C@@H](O[C@@H]2C[C@H]3CC[C@@H]4C(CC[C@]5(C)[C@@H](C6=CC(=O)OC6)CC[C@]45O)[C@@]3(C)[C@H](O)C2)O[C@H](C)[C@@H]1O[C@@H]1O[C@H](CO)[C@@H](O)[C@H](O)[C@H]1O (stereo partly drawn) | 3.82% [at 30.2 µM] (inactive)
52 | COc1ccccc1CN[C@H]1C2CCN(CC2)[C@H]1C(c1ccccc1)c1ccccc1 | -1.46% (inactive)
53 | C[C@@]1(C(=O)O)CC[C@]2(C)CC[C@]3(C)C4=CC(=O)c5cc(O)c(O)cc5[C@]4(C)CC[C@@]3(C)[C@@H]2C1 | -1.42% [at 57.7 µM] (inactive)
54 | C[C@H]1O[C@@H](O[C@H]2C[C@@H](O)[C@]3(CO)C4C(CC[C@]3(O)C2)[C@@]2(O)CC[C@H](C3=CC(=O)OC3)[C@@]2(C)C[C@H]4O)[C@@H](O)[C@@H](O)[C@H]1O (stereo partly drawn) | -0.247% [at 30.2 µM] (inactive)
55 | COc1c(C(C)C)cc2c(c1O)[C@@]1(C(=O)O)CCCC(C)(C)C1CC2 (stereo partly drawn) | -12.9% [at 57.7 µM] (inactive)
56 | CO[C@H]1[C@H](O)[C@H](O[C@H]2CC[C@]3(C)C4CC[C@]5(C)[C@H](C6=CC(=O)OC6)CC[C@]5(O)C4CC[C@@H]3C2)O[C@@H](C)[C@@H]1O (stereo partly drawn) | -3.38% [at 57.7 µM] (inactive)
57 | O=C(O)c1ccnc2cc(C(OCCN3CCCCC3)c3ccccc3Cl)[nH]c12 (stereo not drawn) | 0.384% (inactive)
58 | OCCCCC#Cc1cncc(OC[C@@H]2CCN2)c1 | 1.94% (inactive)
59 | N#CC(OC1OC(COC2OC(CO)C(O)C(O)C2O)C(O)C(O)C1O)c1ccccc1 (stereo not drawn) | 3.84% [at 57.7 µM] (inactive)
60 | C/C=C(\C)C(=O)O[C@H]1[C@H](OC(C)=O)[C@]2(CO)[C@H](O)[C@H](O)[C@]3(C)C(=CCC4[C@@]5(C)CC[C@H](O[C@@H]6O[C@H](C(=O)O)[C@@H](O)[C@H](O[C@@H]7OC[C@H](O)[C@H](O[C@@H]8OC[C@H](O)[C@H](O)[C@H]8O)[C@H]7O)[C@H]6O[C@@H]6O[C@H](CO)[C@@H](O)[C@H](O)[C@H]6O)C(C)(C)C5CC[C@]43C)[C@@H]2CC1(C)C (stereo partly drawn) | 1% [at 12.4 µM] (inactive)
61 | C=C(C)[C@H]1O[C@H]2CC[C@@]3(C)[C@@](O)(CC[C@H]4[C@@H]5OC(C)(C)[C@H]6C[C@@H]7C(=C)Cc8c(Cl)cc9[nH]c(c5c9c8[C@@]76O)[C@@]43C)[C@]23O[C@@H]3[C@H]1O | 1.31% [at 30.2 µM] (inactive)
62 | CN1CCCC1CCOC(c1cc2nccc(C(=O)O)c2[nH]1)c1ccccc1Cl (stereo not drawn) | -8.17% (inactive)
63 | CC(N)Cc1c[nH]c2ccccc12 (stereo not drawn) | 3.09% (inactive)
